# According to PMC7862700, “An all-to-all approach to the identification of sequence-specific readers for epigenetic DNA modifications on cytosine”:
# Key:
# Assay in all cases: DAPPL (digital affinity profiling via proximity ligation, sequencing); 10 mM Tris-HCl pH 7.5, 50 mM NaCl, 1 mM DTT, 4% glycerol, room temperature, 30 min; GST-TFs on glutathione beads, 16-mer random dsDNA library, 0.1% formaldehyde crosslink after washing; high values mean tight binding
# [1] = molecular target: T1, FEV (Homo sapiens, UniProt Q99581 1-238); conditions: protein: recombinant; tags: N-terminal GST; dsDNA, one strand shown
# T1 sequence: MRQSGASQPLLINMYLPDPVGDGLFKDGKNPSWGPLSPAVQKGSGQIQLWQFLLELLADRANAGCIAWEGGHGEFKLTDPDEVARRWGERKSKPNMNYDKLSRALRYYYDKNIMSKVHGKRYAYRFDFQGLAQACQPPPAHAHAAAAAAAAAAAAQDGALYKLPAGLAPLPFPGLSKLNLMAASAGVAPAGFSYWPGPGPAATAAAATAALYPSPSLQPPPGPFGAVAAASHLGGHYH
# In short: (§1)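 Yeast served to express human transcription factors as GST fusions, which were then captured on glutathione beads and labelled with DNA barcodes. Pooled with a tag-only sample, they were incubated with 200 nmole of a 16-mer random double-stranded DNA library for 30 min at room temperature in Tris/NaCl/DTT/glycerol buffer, washed, crosslinked with 0.1% formaldehyde, ligated by proximity, amplified by PCR and sequenced. Dividing each hexamer's read frequency for a factor by its frequency for the tag-only sample gives the binding signal.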
# [2] = molecular target: ETV5 (Homo sapiens, UniProt P41161 1-510); conditions: protein: recombinant; tags: N-terminal GST; dsDNA, one strand shown
# In short: as §1
# [3] = molecular target: HSF1 (Homo sapiens, UniProt Q00613 1-529); conditions: protein: recombinant; tags: N-terminal GST; chain copies: 3; dsDNA, one strand shown
# In short: as §1
# [4] = molecular target: T2, SPIC (Homo sapiens, UniProt Q8N5J4 1-248); conditions: protein: recombinant; tags: N-terminal GST; dsDNA, one strand shown
# T2 sequence: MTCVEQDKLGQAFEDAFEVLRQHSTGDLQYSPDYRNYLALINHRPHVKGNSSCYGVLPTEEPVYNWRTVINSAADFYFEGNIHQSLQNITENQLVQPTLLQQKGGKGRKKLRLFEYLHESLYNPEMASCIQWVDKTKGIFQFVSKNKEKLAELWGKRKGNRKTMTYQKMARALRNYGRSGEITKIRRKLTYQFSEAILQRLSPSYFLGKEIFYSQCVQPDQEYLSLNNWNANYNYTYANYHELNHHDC
# In short: as §1
# [5] = molecular target: ELF4 (Homo sapiens, UniProt Q99607 1-663); conditions: protein: recombinant; tags: N-terminal GST; dsDNA, one strand shown
# In short: as §1
# [6] = molecular target: T3, ELK4 (Homo sapiens, UniProt P28324-2 1-405); conditions: protein: recombinant; tags: N-terminal GST; dsDNA, one strand shown
# T3 sequence: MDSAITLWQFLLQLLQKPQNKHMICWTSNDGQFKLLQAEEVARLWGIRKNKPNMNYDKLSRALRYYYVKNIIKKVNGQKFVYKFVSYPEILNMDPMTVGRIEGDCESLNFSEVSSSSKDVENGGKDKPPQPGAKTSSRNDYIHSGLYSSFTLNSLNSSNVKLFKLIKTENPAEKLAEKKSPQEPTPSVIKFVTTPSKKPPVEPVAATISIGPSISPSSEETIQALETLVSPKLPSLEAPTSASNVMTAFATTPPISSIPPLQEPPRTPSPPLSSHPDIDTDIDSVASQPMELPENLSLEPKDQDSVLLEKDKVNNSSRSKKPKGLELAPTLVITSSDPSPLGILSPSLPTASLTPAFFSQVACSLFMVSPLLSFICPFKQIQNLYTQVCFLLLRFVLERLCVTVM
# In short: as §1
# [7] = molecular target: T4, ETV2 (Homo sapiens, UniProt O00321 1-342); conditions: protein: recombinant; tags: N-terminal GST; dsDNA, one strand shown
# T4 sequence: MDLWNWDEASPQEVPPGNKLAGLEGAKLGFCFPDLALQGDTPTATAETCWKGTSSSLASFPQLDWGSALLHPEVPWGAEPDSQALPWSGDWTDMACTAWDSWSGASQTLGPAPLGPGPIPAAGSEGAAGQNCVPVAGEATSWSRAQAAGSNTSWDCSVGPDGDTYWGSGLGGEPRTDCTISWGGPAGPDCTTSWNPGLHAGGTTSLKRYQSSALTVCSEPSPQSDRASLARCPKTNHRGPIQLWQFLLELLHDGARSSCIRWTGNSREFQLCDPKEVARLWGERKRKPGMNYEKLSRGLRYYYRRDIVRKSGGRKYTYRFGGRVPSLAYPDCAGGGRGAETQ
# In short: as §1
# [8] = molecular target: T5, ELF3 (Homo sapiens, UniProt P78545 1-371); conditions: protein: recombinant; tags: N-terminal GST; dsDNA, one strand shown
# T5 sequence: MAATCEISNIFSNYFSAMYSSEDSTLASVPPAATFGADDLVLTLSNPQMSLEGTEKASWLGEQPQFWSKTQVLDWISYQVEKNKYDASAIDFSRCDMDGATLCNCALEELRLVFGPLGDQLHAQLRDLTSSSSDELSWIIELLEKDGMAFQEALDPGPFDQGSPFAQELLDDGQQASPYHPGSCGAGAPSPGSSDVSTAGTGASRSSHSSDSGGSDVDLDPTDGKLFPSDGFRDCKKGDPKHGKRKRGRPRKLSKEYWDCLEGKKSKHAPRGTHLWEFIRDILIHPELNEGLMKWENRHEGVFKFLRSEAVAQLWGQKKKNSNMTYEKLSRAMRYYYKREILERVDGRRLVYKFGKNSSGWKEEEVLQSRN
# In short: as §1
# [9] = molecular target: ETV1 (Homo sapiens, UniProt P50549 1-477); conditions: protein: recombinant; tags: N-terminal GST; dsDNA, one strand shown
# In short: as §1
# [10] = molecular target: T6, ERF (Homo sapiens, UniProt P50548 1-548); conditions: protein: recombinant; tags: N-terminal GST; dsDNA, one strand shown
# T6 sequence: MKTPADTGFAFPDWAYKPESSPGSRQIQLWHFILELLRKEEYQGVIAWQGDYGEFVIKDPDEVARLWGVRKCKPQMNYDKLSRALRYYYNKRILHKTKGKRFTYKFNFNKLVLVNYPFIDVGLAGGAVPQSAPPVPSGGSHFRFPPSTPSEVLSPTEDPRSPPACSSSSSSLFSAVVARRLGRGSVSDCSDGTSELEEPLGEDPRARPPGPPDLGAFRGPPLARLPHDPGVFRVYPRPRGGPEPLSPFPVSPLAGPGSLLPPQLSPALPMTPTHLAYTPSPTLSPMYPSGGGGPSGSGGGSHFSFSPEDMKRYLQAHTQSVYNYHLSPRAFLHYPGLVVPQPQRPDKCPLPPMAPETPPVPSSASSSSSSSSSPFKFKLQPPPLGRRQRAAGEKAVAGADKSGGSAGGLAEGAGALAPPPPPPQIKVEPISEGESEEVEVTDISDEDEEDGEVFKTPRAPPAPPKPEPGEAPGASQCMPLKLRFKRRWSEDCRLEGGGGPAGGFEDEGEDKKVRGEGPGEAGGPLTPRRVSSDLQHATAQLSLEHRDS
# In short: as §1
# [11] = molecular target: T7, ETV3L (Homo sapiens, UniProt Q6ZN32 1-361); conditions: protein: recombinant; tags: N-terminal GST; dsDNA, one strand shown
# T7 sequence: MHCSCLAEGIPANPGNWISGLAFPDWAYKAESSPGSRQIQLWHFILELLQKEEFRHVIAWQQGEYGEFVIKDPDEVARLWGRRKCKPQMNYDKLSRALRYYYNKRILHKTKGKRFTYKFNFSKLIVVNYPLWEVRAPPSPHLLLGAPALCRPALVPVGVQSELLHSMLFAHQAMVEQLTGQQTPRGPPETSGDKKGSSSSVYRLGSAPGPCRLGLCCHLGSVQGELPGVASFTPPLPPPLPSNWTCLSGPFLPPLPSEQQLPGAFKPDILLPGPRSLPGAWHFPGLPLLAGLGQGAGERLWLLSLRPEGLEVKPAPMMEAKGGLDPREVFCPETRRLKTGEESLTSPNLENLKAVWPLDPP
# In short: as §1
# [12] = molecular target: T8, ETS2 (Homo sapiens, UniProt P15036 1-469); conditions: protein: recombinant; tags: N-terminal GST; dsDNA, one strand shown
# T8 sequence: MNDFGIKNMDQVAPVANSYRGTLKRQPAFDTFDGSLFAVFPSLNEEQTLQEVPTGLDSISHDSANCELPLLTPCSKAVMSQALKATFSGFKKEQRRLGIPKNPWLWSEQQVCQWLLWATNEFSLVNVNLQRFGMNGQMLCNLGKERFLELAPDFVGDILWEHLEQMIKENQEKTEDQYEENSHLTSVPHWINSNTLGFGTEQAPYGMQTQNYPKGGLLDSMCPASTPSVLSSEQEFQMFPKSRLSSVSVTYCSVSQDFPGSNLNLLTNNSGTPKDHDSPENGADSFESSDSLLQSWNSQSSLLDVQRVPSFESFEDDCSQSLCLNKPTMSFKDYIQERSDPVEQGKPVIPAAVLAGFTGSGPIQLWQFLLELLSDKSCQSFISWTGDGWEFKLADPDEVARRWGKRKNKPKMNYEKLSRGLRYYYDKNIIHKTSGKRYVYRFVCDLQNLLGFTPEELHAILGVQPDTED
# In short: as §1
# [13] = molecular target: T9, SPDEF (Homo sapiens, UniProt O95238 1-335); conditions: protein: recombinant; tags: N-terminal GST; dsDNA, one strand shown
# T9 sequence: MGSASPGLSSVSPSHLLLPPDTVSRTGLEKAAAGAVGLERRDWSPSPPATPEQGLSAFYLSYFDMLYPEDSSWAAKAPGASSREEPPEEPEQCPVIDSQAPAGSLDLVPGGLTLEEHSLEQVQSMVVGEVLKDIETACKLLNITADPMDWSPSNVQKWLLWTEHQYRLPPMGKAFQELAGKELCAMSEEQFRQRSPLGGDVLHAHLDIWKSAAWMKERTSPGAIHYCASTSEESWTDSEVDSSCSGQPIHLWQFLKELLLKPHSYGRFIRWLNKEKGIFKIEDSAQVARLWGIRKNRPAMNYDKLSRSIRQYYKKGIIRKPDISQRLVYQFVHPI
# In short: as §1
# [14] = molecular target: T10, ETV7 (Homo sapiens, UniProt Q9Y603 1-341); conditions: protein: recombinant; tags: N-terminal GST; dsDNA, one strand shown
# T10 sequence: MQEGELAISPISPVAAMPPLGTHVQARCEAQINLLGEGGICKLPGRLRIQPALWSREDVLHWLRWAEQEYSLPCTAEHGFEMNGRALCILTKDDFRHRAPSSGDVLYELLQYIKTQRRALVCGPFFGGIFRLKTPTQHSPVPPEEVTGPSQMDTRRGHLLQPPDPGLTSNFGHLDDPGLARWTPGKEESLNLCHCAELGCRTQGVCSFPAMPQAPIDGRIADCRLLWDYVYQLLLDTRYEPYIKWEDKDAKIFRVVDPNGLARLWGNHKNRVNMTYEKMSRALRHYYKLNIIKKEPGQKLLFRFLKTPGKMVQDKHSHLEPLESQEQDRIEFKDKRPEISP
# In short: as §1
# [15] = molecular target: T11, ETV3 (Homo sapiens, UniProt P41162-2 1-143); conditions: protein: recombinant; tags: N-terminal GST; dsDNA, one strand shown
# T11 sequence: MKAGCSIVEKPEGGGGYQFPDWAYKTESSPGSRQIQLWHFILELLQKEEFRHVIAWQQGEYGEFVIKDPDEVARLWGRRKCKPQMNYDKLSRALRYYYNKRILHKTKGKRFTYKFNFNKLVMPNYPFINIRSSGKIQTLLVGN
# In short: as §1
# [16] = molecular target: ETV6 (Homo sapiens, UniProt P41212 1-452); conditions: protein: recombinant; tags: N-terminal GST; dsDNA, one strand shown
# In short: as §1
# ETV1, sequence (P50549 whole entry): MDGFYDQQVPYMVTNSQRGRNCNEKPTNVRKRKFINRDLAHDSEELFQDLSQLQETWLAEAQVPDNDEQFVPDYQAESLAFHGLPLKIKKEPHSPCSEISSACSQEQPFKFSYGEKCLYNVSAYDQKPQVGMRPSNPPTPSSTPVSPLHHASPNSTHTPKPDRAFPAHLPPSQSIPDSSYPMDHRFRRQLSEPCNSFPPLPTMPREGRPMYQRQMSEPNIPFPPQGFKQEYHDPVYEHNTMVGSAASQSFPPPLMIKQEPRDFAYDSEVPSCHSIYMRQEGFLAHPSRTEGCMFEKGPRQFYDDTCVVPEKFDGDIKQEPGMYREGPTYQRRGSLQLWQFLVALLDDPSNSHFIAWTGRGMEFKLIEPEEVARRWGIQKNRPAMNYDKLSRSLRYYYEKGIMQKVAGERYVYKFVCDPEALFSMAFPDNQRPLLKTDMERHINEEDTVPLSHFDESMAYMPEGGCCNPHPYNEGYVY
# HSF1, sequence (Q00613 whole entry): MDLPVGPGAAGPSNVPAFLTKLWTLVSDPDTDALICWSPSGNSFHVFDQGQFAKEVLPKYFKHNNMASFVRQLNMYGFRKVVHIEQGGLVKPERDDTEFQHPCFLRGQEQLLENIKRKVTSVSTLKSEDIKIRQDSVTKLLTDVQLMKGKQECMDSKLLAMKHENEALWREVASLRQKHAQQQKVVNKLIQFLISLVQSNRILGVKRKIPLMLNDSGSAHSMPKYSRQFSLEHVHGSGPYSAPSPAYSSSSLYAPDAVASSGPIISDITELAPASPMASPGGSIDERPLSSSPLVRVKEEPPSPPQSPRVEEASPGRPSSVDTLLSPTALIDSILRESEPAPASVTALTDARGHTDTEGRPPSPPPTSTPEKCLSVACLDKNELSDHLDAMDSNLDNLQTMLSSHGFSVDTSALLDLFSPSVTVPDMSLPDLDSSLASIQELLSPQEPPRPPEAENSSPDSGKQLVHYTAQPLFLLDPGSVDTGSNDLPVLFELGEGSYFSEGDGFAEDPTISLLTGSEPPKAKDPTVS
# ETV5, sequence (P41161 whole entry): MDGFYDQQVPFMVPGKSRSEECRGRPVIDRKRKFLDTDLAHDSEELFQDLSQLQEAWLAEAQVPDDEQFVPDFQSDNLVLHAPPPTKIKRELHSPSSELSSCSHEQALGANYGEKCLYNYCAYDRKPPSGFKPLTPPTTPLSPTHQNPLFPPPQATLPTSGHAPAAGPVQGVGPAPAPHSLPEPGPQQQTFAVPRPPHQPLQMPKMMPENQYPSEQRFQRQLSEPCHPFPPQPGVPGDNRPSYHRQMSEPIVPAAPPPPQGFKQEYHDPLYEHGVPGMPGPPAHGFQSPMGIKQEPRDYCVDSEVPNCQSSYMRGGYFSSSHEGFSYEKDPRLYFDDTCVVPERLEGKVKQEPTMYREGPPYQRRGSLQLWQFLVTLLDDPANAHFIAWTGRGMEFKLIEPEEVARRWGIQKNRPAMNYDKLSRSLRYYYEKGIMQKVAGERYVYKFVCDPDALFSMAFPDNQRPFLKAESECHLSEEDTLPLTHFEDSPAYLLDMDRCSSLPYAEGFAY
# ELF4, sequence (Q99607 whole entry): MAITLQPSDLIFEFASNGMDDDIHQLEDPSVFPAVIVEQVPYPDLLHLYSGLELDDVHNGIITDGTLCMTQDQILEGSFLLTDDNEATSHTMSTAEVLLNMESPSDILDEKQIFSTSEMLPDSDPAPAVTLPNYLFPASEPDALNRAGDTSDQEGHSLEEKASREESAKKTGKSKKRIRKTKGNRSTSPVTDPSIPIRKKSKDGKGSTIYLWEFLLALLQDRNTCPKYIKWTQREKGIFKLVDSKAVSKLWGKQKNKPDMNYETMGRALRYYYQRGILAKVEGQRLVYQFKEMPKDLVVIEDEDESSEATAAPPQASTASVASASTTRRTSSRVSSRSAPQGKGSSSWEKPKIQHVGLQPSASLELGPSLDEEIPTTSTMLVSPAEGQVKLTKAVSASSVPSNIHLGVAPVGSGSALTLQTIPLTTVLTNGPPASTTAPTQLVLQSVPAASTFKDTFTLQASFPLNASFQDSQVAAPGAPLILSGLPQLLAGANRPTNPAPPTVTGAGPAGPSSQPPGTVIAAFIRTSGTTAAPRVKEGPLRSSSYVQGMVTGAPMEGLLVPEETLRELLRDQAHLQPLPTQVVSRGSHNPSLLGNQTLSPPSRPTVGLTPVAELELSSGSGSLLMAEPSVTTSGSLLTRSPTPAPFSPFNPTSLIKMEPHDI
# ETV6, sequence (P41212 whole entry): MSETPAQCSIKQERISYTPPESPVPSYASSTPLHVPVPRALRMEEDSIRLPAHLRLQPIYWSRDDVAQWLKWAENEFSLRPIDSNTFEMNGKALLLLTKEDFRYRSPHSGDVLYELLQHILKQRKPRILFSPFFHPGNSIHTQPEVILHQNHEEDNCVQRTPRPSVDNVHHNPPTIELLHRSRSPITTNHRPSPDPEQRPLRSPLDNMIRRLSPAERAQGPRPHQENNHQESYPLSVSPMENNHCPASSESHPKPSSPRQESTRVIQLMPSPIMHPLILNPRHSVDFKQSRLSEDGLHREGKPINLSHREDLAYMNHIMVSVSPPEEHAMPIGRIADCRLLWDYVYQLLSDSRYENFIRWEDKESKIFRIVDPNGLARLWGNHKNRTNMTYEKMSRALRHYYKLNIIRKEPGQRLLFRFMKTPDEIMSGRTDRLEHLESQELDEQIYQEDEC
sequence,measurement,setting,value
CACTGG,binding signal,[1],"1.07 fold enrichment (6-mer frequency, TF over GST control)"
same,binding signal,[2],"1.13 fold enrichment (6-mer frequency, TF over GST control)"
same,binding signal,[3],"1.16 fold enrichment (6-mer frequency, TF over GST control)"
same,binding signal,[4],"1.24 fold enrichment (6-mer frequency, TF over GST control)"
same,binding signal,[5],"1.04 fold enrichment (6-mer frequency, TF over GST control)"
same,binding signal,[6],"1.05 fold enrichment (6-mer frequency, TF over GST control)"
same,binding signal,[7],"1.22 fold enrichment (6-mer frequency, TF over GST control)"
same,binding signal,[8],"1.11 fold enrichment (6-mer frequency, TF over GST control)"
same,binding signal,[9],"1.22 fold enrichment (6-mer frequency, TF over GST control)"
same,binding signal,[10],"1.17 fold enrichment (6-mer frequency, TF over GST control)"
same,binding signal,[11],"1.16 fold enrichment (6-mer frequency, TF over GST control)"
same,binding signal,[12],"1.01 fold enrichment (6-mer frequency, TF over GST control)"
same,binding signal,[13],"1.02 fold enrichment (6-mer frequency, TF over GST control)"
same,binding signal,[14],"1.03 fold enrichment (6-mer frequency, TF over GST control)"
same,binding signal,[15],"1.07 fold enrichment (6-mer frequency, TF over GST control)"
same,binding signal,[16],"1.04 fold enrichment (6-mer frequency, TF over GST control)"
